KB-3-1 tox: qHTS assay for MDR1-selective chemotherapeutics: Primary screen using the parental adenocarcinoma cell KB-3-1 | KB-3-1 viability, CellTiter-Glo ATP luminescence, 72 h | Potency, µM (series often up to 46.1 µM), most hits filed as cytotoxic | 1.4% of 400,000 active | AID 1347075, 2019; further: nearly all actives have a fitted effect of over 60% in size
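Viability of parental KB-3-1 cells, measured by CellTiter-Glo luminescence, followed a 72 h incubation at 37 °C with pinned compounds in phenol-red-free DMEM containing 10% FBS.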
HT1080NT lethal: qHTS for induction of synthetic lethality in tumor cells producing 2HG: qHTS for the HT-1080-NT fibrosarcoma cell line; HT-1080-NT fibrosarcoma viability, CellTiter-Glo ATP luminescence, 48 h; Potency, µM (top dose mostly 46.1 µM), for inactives: top-dose activity, negative = less viability, hits mostly cytotoxic; 1.6% of 360,000 active;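 further: NT is the 2HG producing partner of a matched IDH1 knockdown line; 0% = DMSO-treated cells and -100% = media-only wells without cells; nearly all actives have a fitted effect of over 55% in size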
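Toxicity toward the 2HG-producing NT line was scored as %Activity, normalised to DMSO and no-cell wells, from CellTiter-Glo luminescence after 48 hours' treatment.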
KB-V1 cytotox: qHTS assay for MDR1-selective chemotherapeutics: Primary screen using the drug-selected MDR subline cells KB-V1 | KB-V1 MDR cells viability, CellTiter-Glo, 72 h | Potency, µM (top dose mostly 46.1 µM), actives largely listed as cytotoxic | 3.4% of 400,000 active; further: nearly all actives have a fitted effect of over 60% in size
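KB-V1 cells (P-gp-expressing MDR subline of KB-3-1) in phenol-red-free DMEM with 10% FBS were exposed to library compounds over a concentration series for 72 h at 37 degrees C. Viability read by CellTiter-Glo luminescence; concentration-effect curves fitted after normalization.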
HT1080 IDH1KD tx: qHTS for induction of synthetic lethality in tumor cells producing 2HG: qHTS for the HT-1080-IDH1KD cell line. Potency, µM (doses to about 46.1 µM), for the others: at the top dose activity, negative = toxicity, usual class: cytotoxic. HT-1080 IDH1 knockdown viability, ATP luminescence, 48 h. 2% of 360,000 active;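 further: 0% = DMSO wells and -100% = cell-free medium wells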
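After a 2 h attachment period, IDH1KD HT-1080 cells took pin-transferred compound for 48 h at 37 °C; ATP-based luminescence after 10 min room-temperature reagent incubation reported viability.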
DT40 TDP1 no CPT: qHTS for Inhibitors of human tyrosyl-DNA phosphodiesterase 1 (TDP1): qHTS in cells in absence of CPT; DT40 Tdp1-/- hTDP1 cells, no CPT, ATP luminescence, 48 h; Potency, µM (top dose mostly 46.2 µM), for the others: top-dose activity change, negative = growth inhibition, actives largely listed as inhibitors; 15% of 420,000 active; AID 686978, 2013; further: nearly all actives have a fitted effect of over 55% in size
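Readout: luminescence from CellTiter-Glo after 30 min in the dark at RT. Cells: DT40 Tdp1-/- with stable hTDP1, 400/well. Exposure: compounds alone, ≥48 hr, 37 °C.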
TDP1 cell CPT: qHTS for Inhibitors of human tyrosyl-DNA phosphodiesterase 1 (TDP1): qHTS in cells in presence of CPT | 12% of 420,000 active | chicken DT40 Tdp1-/-;hTDP1 cells + 20 nM CPT, ATP luminescence, 48 h | Potency, µM (doses to about 46.2 µM), inactives show top-dose activity change, negative = growth inhibition, hits mostly inhibitors | AID 686979, 2013; further: nearly all actives have a fitted effect of over 55% in size
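Chicken DT40 Tdp1-/- cells stably complemented with human TDP1 were seeded at 400 cells/well in medium containing 20 nM camptothecin, exposed to pin-transferred compounds, and grown at 37 °C for at least 48 hr. Viability was read as ATP luminescence.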
The depositor's hits bear a star; i = inactive; ? = inconclusive; nt = no result given; [ ] = remark or other dose. Hits are enriched below; roughly 19% of the tested compounds scored in any of these assays. The call rests on the fitted dose curve; in most records, active means well fitted curve in the direction sought with a large enough effect; inconclusive means small, poorly fitted or top-dose-only effect, or another doubt; inactive means no such curve, though single readings can be large; an effect the other way counts as inactive or inconclusive. Unless noted, on the % scale 0 is the no-effect control and ±100 the full control effect; potency means the concentration at half of the fitted maximal effect.

SMILES	KB-3-1 tox	HT1080NT lethal	KB-V1 cytotox	HT1080 IDH1KD tx	DT40 TDP1 no CPT	TDP1 cell CPT
COc1ccc(CNC(=O)Nc2ccccc2)cc1	i	1%	i	5%	?	?
COc1cc(CNn2nnnc2N)ccc1OCc1c(Cl)cccc1Cl	16µM*	-21%	15µM*	-17%	?	-28%
COc1ccc(NC(=O)CC2CC3CCC2C3)cc1S(=O)(=O)N1CCOCC1 (stereo unspecified)	i	16%	13µM*	6%	-24%	-20%
COc1cccc(NS(=O)(=O)c2ccc3c(c2)NC(=O)C(C)S3)c1 (stereo unspecified)	i	-9%	i	-11%	?	?
Cn1c(=O)c2c(nc(N3CCC(C(N)=O)CC3)n2CCSc2nc3ccccc3s2)n(C)c1=O	i	0%	i	10%	?	?
O=C(CCC1CCCN(C(=O)c2ccco2)C1)NCc1ccccc1F (stereo unspecified)	i	-15%	i	-29%	?	18µM*
COC(=O)c1ccc(NC(=O)Nc2ccc([N+](=O)[O-])cc2)cc1	i	-1%	i	-1%	2.3µM*	2.6µM*
COc1ccc(N2CCN(C(=O)CCn3nc(C)c(S(=O)(=O)N4CCCC4)c3C)CC2)cc1	i	nt	i	nt	?	?
CCOC(=O)N1CCN(C(=O)C2CCN(C(=O)c3cc4sccc4n3CC)CC2)CC1	i	3%	i	0%	?	-21%
Cc1cnc(SCC2CCCO2)nc1C1CCCN(Cc2nc(-c3ccccc3)cs2)C1 (stereo unspecified)	nt	nt	nt	nt	?	-1%[9.04 µM]
CNC(=S)N=Nc1c(O)[nH]c2ccc(C(C)C)cc12	?	1%	21µM*	-1%	18µM*	?
COc1cccc(CNc2nc3cc(-c4cccc(C(F)(F)F)c4)sc3c(=O)n2C)c1	i	7%	i	8%	-39%	-26%
O=C(Cn1cnc2c(nc3n2CCCCC3)c1=O)Nc1ccc(F)cc1	i	nt	i	nt	-3%	-6%
COc1cccc(NC(=O)Cn2c(=O)n(Cc3ccc4c(c3)OCO4)c(=O)c3oc4ccccc4c32)c1	nt	nt	nt	nt	-13%	-8%
N#Cc1ccc(N2Cc3ccccc3C2=NC(=O)c2cccs2)cc1	i	4%	18µM*	2%	1%	-21%
COc1ccc(Nc2ncc3c(n2)CC(c2ccc(OC)cc2)CC3=O)cc1 (stereo unspecified)	i	-1%	i	-1%	12µM*	?
COC(=O)c1ccc(CNC(=O)[C@@H]2CCCN2S(=O)(=O)c2ccccc2F)cc1	i	-4%	i	-1%	11%	3%
O=C(C1=C(c2ccccc2)C(=O)c2ccccc2C1=O)c1ccccc1	?	?	?	15µM*	2.9µM*	2.1µM*
CCOc1c(Br)cc(C(=O)OCC(=O)N2CCc3ccccc3C2)cc1OC	i	2%	i	0%	26µM*	?
CC1=NN(C(=O)c2c(Br)c(C)nn2C)C(O)(C(F)(F)F)C1 (stereo unspecified)	i	-4%	i	-2%	1µM*	1.2µM*
COc1ccccc1/C=C/CN1CCC(n2nccc2NC(=O)CCc2ccccc2)CC1	i	-14%	i	0%	12µM*	15µM*
COc1ccccc1NC(=O)CSc1nc2c(oc3ccccc32)c(=O)n1Cc1ccco1	i	nt	i	nt	?	15µM*
Cc1cc(C)c2nc(N(Cc3cccnc3)C(=O)Cc3ccccc3)sc2c1	i	nt	i	nt	?	?
O=C(C1CC1)N1CCc2cc(Br)c(S(=O)(=O)N3CCCCCC3)cc21	i	-19%	i	-2%	?	16µM*
Cc1nn(CC(=O)N2CCN(c3cccc(Cl)c3)CC2)c(=O)c2c1sc1ccccc12	i	nt	i	nt	-1%	-27%
SMILES	KB-3-1 tox	HT1080NT lethal	KB-V1 cytotox	HT1080 IDH1KD tx	DT40 TDP1 no CPT	TDP1 cell CPT
Cc1cccc(-n2ncc3c(Nc4c(C)n(C)n(-c5ccccc5)c4=O)ncnc32)c1	i	0%	21µM*	-10%	?	?
Cc1cccc(C)c1Nc1c(-c2ccsc2)nc2ncccn12	i	-13%	12µM*	?	?	15µM*
CCc1ccccc1OCC(=O)Nc1cccc(S(=O)(=O)N2CCCC2)c1	i	-9%	i	-10%	16µM*	?
Cc1ccc(Cl)cc1NC(=O)CN(C)S(=O)(=O)c1ccc2c(c1)n(C)c(=O)c(=O)n2C	i	nt	i	nt	-9%	-11%
CC(C)OC(=O)NC(C)(C)COC(=O)Nc1cccc(Cl)c1	?	-24%	9.2µM*	-18%	?	?
CSc1ccc(Cn2c(C)c(C(=O)NCc3ccc(F)cc3)sc2=O)cc1	?	-16%	?	-20%	?	23µM*
Cc1ccccc1OCc1ccc(C(=O)N2CCOCC2)o1	i	11%	?	12%	-16%	13%
CCS(=O)(=O)CCSc1nc2ccccc2o1	i	-5%	i	-1%	-3%	0%
Cc1ccc(C(=O)OCC(=O)NCc2ccccc2)cc1S(=O)(=O)N1CCCCC1	i	-1%[9.24 µM]	?	1%	?	15µM*

From PubChem
